What was measured:
Details in all cases: Compound Concentration (nM):1000
ROCK2 = test system: ROCK2
ROS1 = test system: ROS1
[1] = test system: RPS6KA4(Kin.Dom.1-N-terminal)
[2] = test system: RPS6KA4(Kin.Dom.2-C-terminal)
[3] = test system: RPS6KA5(Kin.Dom.1-N-terminal)
[4] = test system: RPS6KA5(Kin.Dom.2-C-terminal)
[5] = test system: T1, RSK1(Kin.Dom.1-N-terminal)
T1 construct: gene RPS6KA1

[6] = test system: T2, RSK1(Kin.Dom.2-C-terminal)
T2 construct: gene RPS6KA1

[7] = test system: T3, RSK2(Kin.Dom.1-N-terminal)
T3 construct: gene RPS6KA3

[8] = test system: T4, RSK2(Kin.Dom.2-C-terminal)
T4 construct: gene RPS6KA3

[9] = test system: T5, RSK3(Kin.Dom.1-N-terminal)
T5 construct: gene RPS6KA2

[10] = test system: T6, RSK3(Kin.Dom.2-C-terminal)
T6 construct: gene RPS6KA2

[11] = test system: T7, RSK4(Kin.Dom.1-N-terminal)
T7 construct: gene RPS6KA6

[12] = test system: T8, RSK4(Kin.Dom.2-C-terminal)
T8 construct: gene RPS6KA6

S6K1 = test system: T9, S6K1
T9 construct: gene RPS6KB1

SBK1 = test system: SBK1
SGK2 = test system: SGK2
SGK3 = test system: SGK3
SGK = test system: T10, SGK
T10 construct: gene SGK1

SIK2 = test system: SIK2
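Also: KINOMEscan scanMAX binding as percent activity remaining versus control; lower means stronger binding.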

| SMILES | Percent Control (ROCK2) [%] | Percent Control (ROS1) [%] | Percent Control [1] [%] | Percent Control [2] [%] | Percent Control [3] [%] | Percent Control [4] [%] | Percent Control [5] [%] | Percent Control [6] [%] | Percent Control [7] [%] | Percent Control [8] [%] | Percent Control [9] [%] | Percent Control [10] [%] | Percent Control [11] [%] | Percent Control [12] [%] | Percent Control (S6K1) [%] | Percent Control (SBK1) [%] | Percent Control (SGK2) [%] | Percent Control (SGK3) [%] | Percent Control (SGK) [%] | Percent Control (SIK2) [%] |
| --- | --- | --- | --- | --- | --- | --- | --- | --- | --- | --- | --- | --- | --- | --- | --- | --- | --- | --- | --- | --- |
| CCn1c(-c2nonc2N)nc2c(C#CC(C)(C)O)nc(OCCNC)cc21.Cl [GSK949675] | 78 | 100 | 100 | 5.9 | 91 | 34 | 100 | 100 | 97 | 72 | 99 | 100 | 100 | 100 | 100 | 96 | 100 | 92 | 94 | 90 |
| CN(C)CCNC(=O)Nc1ccc(N(C)c2ccnc(Nc3ccc(CS(C)(=O)=O)cc3)n2)cc1.Cl [GW830900A] | 9.1 | 61 | 100 | 88 | 100 | 100 | 100 | 84 | 73 | 82 | 100 | 94 | 74 | 87 | 85 | 95 | 80 | 84 | 48 | 73 |
| COc1cccc(-c2c[nH]c3c(N/N=C/c4ccncc4)ncnc23)c1 [GW814408X] | 73 | 100 | 100 | 62 | 100 | 100 | 88 | 77 | 75 | 100 | 100 | 100 | 49 | 100 | 84 | 83 | 38 | 59 | 22 | 17 |
| COc1ccc2[nH]c3c4[nH]c5ccc(OC)cc5c4c4c(c3c2c1)C(=O)NC4=O [GW296115X] | 73 | 24 | 71 | 25 | 53 | 66 | 49 | 100 | 21 | 95 | 28 | 69 | 5.8 | 61 | 21 | 95 | 46 | 8.1 | 6.8 | 9.9 |
| Cc1cc(O)cc(C)c1/C=C/c1cncc(C(N)=O)c1 [GW435821X] | 100 | 86 | 100 | 98 | 100 | 100 | 100 | 100 | 100 | 96 | 100 | 100 | 96 | 100 | 100 | 100 | 100 | 84 | 100 | 53 |

From paper PMC7826789 (International Journal of Molecular Sciences, 2021)
